KCNH2 WT inh = qHTS for Inhibitors of KCHN2 3.1: Wildtype qHTS. U2OS, BacMam KCNH2, thallium flux FluxOr; active compounds read low. activity change, % at 1.84 µM. 0.37% of 340,000 active;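 active = maximum activity change below -70%; inconclusive = maximum activity change between -70% and -50%; inactive = maximum activity change above -50%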; note: % is set by controls: 0 for no effect and ±100 for the full control effect
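U2OS cells transduced with wild-type KCNH2 virus are loaded with FluxOr dye for 45 min, and thallium flux is measured in kinetic reads before and after stimulation buffer. Rate constants are normalized to DMSO controls.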
CBFb RUNX1 block = qHTS Assay for Compounds Blocking the Interaction Between CBF-beta and RUNX1 for the Treatment of Acute Myeloid Leukemia; AlphaScreen CBFb-His/RUNX1-biotin binding, biochemical; AID 1477, 2009; 230,000 tested, under 10 active; Potency, µM (highest dose often 59.8 µM), inactives show top-dose activity, negative = inhibition, hits mostly inhibitors; Runt-related transcription factor 1 (Homo sapiens) + Core-binding factor subunit beta …; note: % of control where 0% means no effect
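Inhibition was taken as any reduction in AlphaScreen signal from the CBF-beta–RUNX1 pair (His and biotin tags, 30 nM each), measured after compound (15 min) and bead (90 min) incubations at room temperature.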
VDR inhibitor = Inhibitors of the vitamin D receptor (VDR): qHTS; Potency, µM, for inactives: max response, negative = inhibition, actives largely listed as inhibitors; 0.93% of 400,000 active; Vitamin D3 receptor (Homo sapiens), P11473; VDR-SRC2-3 peptide fluorescence polarization, 2 h; note: potency is the fitted concentration of half-maximal effect; % is set by controls: 0 for no effect and ±100 for the full control effect
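Reagent solutions, kept cold and dark, are dispensed first; compounds are then pinned in at 23 nl, plates briefly spun, and incubated 2 h at ambient temperature. Inhibition of VDR–SRC2-3 peptide binding is read by fluorescence polarization.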
KCNH2 3.1 block = qHTS for Inhibitors of KCHN2 3.1: Mutant qHTS; 0.95% of 340,000 active; AID 720553, 2013; U2OS KCNH2 3.1, thallium flux FluxOr; active compounds read low; activity change, % (tested at about 1.8 µM);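 active = maximum activity change below -70%; inconclusive = maximum activity change from -70% to -50%; inactive = maximum activity change above -50%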;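 note: thallium influx rate constant from kinetic fluorescence after stimulation buffer; % is set by controls: 0 for no effect and ±100 for the full control effect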
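Thallium flux via FluxOr fluorescence (Red40 quencher, 45 min loading) in U2OS cells virally expressing the KCNH2 3.1 isoform (1.77 x 10^8 /mL virus, overnight at 37 C). Rate constants from 2-min kinetic reads post-stimulation, normalised to positive and negative controls.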
MBNL1-CUG inh = qHTS Assay for Inhibitors of MBNL1-poly(CUG) RNA binding | TR-FRET MBNL1-His/biotin-(CUG)12 binding, 665/545 ratio | Potency, µM (doses to about 57.5 µM), without a hit: at the highest dose activity change, negative = inhibition, usual class: inhibitors | 0.036% of 280,000 active | AID 2675, 2010; active = well fitted inhibition curve with a large enough effect in the signal ratio, with a control signal flat, not every such curve was filed as active; inconclusive = small, poorly fitted or top-dose-only effect, or effect the other way, or a change in a side signal; inactive = no such curve, though single readings can be large or run the other way; the % refers to the signal ratio; note: potency is the fitted concentration of half-maximal effect; % is set by controls: 0 for no effect and ±100 for the full control effect
Target sequence (Q9NR56 whole entry, looked up): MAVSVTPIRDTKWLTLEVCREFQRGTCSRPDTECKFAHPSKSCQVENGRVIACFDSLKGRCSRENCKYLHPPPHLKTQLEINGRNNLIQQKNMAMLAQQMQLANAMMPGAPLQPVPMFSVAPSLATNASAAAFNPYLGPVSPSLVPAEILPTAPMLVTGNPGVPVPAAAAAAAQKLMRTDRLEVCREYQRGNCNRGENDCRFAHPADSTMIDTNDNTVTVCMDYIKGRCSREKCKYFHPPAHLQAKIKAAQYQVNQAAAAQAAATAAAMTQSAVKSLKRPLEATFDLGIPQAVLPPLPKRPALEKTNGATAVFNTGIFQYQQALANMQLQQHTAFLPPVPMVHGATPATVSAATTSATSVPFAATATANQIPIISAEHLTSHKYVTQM
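Ratiometric TR-FRET (665 over 545 nm, excitation 340 nm) tracks disruption of MBNL1-His/biotin-(CUG)12 complex after 60 min at room temperature, with compounds at 92 nM to 58 uM final.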
PLK1 PBD block = qHTS for Inhibitors of PLK1-PDB (polo-like kinase 1 - polo-box domain): Primary Screen. Serine/threonine-protein kinase PLK1 (Homo sapiens), P53350. Plk1 PBD binding of FITC phosphopeptide, fluorescence polarization. Potency, µM, for the others: max response, negative = inhibition, actives largely listed as inhibitors. 2.8% of 360,000 active; note: potency is the fitted concentration of half-maximal effect; series mostly up to about 57 µM; % is set by controls: 0 for no effect and ±100 for the full control effect; nearly all actives have a fitted effect of over 65% in size
* marks the source's active call; other numbers are inactive results; ? = inconclusive; nt = no result shown; ! = not active in a repeat; [ ] = remark or other dose. Most compounds without a hit are left out; they make up all but 3.8% or so of the library. Unless noted, calls come from the whole dose curve; as a rule, active = well fitted curve in the direction sought with a large enough effect; inconclusive = small, poorly fitted or top-dose-only effect, or another doubt; inactive = no such curve, though single readings can be large; an effect the other way counts as inactive or inconclusive.

SMILES	KCNH2 WT inh	CBFb RUNX1 block	VDR inhibitor	KCNH2 3.1 block	MBNL1-CUG inh	PLK1 PBD block
CN(C)c1ccc(/C=C2\C(=O)NC(=O)N(CCc3ccc(F)cc3)C2=O)cc1	-6	16%	40µM*	30	13%	1.1µM*
CCn1nc(/C=C/c2ccccc2)nc2c(=O)n(C)c(=O)nc1-2	-3	6%	?	18	6%	24µM*
O=c1[nH]c(=S)[nH]c(O)c1CN1CCCCC1	3	8%	-11%	-10	-5%	-10%
Cc1ccc(N2C(=O)NC(=O)/C(=C\c3cc(C)n(-c4sc5c(c4C#N)CCCC5)c3C)C2=O)cc1	25	-11%	45µM*	nt	-3%	0.6µM*
COc1ccc2[nH]cc(CCN=C(N)N)c2c1	1	1%	2%	13	-5%	-6%
CC(=O)c1ccc2c(c1)C1C(Cl)C(Sc3ccccc3[N+](=O)[O-])CC1C(C(=O)O)N2 (stereo unspecified)	0	?	-1%	-19	22%	27µM*
CCCc1[nH][nH]c(=O)c1C(c1ccc(Cl)cc1)C(C#N)C#N (stereo unspecified)	-4	1%	-41%	3	18%	21µM*
C=CCn1c(O)c(Cc2ccc(OCC)cc2)c(=O)[nH]c1=O	0	nt	-7%	9	-6%	-13%
O=C1NC(=S)N(c2ccc(F)cc2)C(=O)/C1=C/c1ccccc1O	27	nt	-30%	11	-15%	-29%
COc1ccccc1C=C1C(=O)NC(=S)NC1=O	5	nt	45µM*	8	nt	24µM*
c1cc2cc(c1)C[n+]1ccc(c3ccccc31)NCc1ccc(cc1)CNc1cc[n+](c3ccccc13)C2	nt	4%[21.7 µM]	-6%	nt	nt	nt
O=C1CCCC2C3CC(CN12)C1CCCCN1C3 (stereo unspecified)	nt	nt	16%	nt	nt	nt
O=C(N/N=C/c1c(O)n(Cc2ccco2)c(=O)[nH]c1=O)c1ccccc1	-2	?	2%	5	-3%	-18%
Cc1cc(C)cc(N2C(=O)NC(=O)/C(=C\c3cccn3-c3ccccc3)C2=O)c1	9	-16%	-8%	7	nt	2.1µM*
COc1ccc(/C=C2/C(=O)NC(=O)N(C3CCCCC3)C2=O)cc1CSc1ccccn1	nt	1%	nt	nt	-7%	nt
COc1cc(C(c2c(C)[nH]n(-c3ccccc3)c2=O)c2c(C)[nH]n(-c3ccccc3)c2=O)cc(OC)c1OC	28	-3%	?	-18	-23%	2.1µM*
Cc1ccc(/C=C2/C(=O)NC(=O)N(CCc3ccc(F)cc3)C2=O)o1	6	-5%	73%	10	2%	0.84µM*
CCBr	nt	11%[21.7 µM]	nt	nt	nt	nt
COC(=O)C1=Nc2ccccc2/C1=C\c1c(O)n(-c2ccc(OC)cc2)c(=O)[nH]c1=O	-11	-20%	?	-18	?	3.4µM*
CCOC(=O)[C@@]1(C#N)[C@@H]2C=CC(C(N)=O)=CN2[C@@H](C(N)=O)[C@@H]1c1cccc(Cl)c1	-2	-3%	-2%	2	20%	27µM*
Cc1ccc2nc(C)n(-c3ccc(F)cc3)c(=O)c2c1	-14	-1%	-17%	2	-13%	21µM*
CC(O)CCl (stereo unspecified)	nt	6%[21.7 µM]	nt	nt	nt	nt
CC(C)(O)C1O[C@H]2CC[C@@]3(C)[C@@](O)(CC[C@H]4Cc5c([nH]c6ccccc56)[C@@]43C)C2=CC1=O (stereo partly specified)	nt	-15%	-10%	nt	nt	nt
O=C(NCc1ccccc1)C(=O)NCC1OCCN1S(=O)(=O)c1ccc([N+](=O)[O-])cc1 (stereo unspecified)	8	-7%	5%	0	?	5%
O=C(Nc1cccc(F)c1)N1CC2(CCNCC2)C1	nt	nt	40µM*	nt	nt	nt
SMILES	KCNH2 WT inh	CBFb RUNX1 block	VDR inhibitor	KCNH2 3.1 block	MBNL1-CUG inh	PLK1 PBD block
CCOC(=O)CC(SP(=S)(OC)OC)C(=O)OCC (stereo unspecified)	nt	-10%[21.7 µM]	28µM*	nt	nt	nt
CN1C(=O)C(=Cc2ccc(N3CCCCCC3)cc2)C(=O)N(C)C1=O	-9	7%	3%	13	7%	1.5µM*
CC(=O)C1=C(O)[C@@H]2[C@@H]3c4c[nH]c5cccc(c45)C[C@@H]3C(C)(C)N2C1=O	nt	16%[21.7 µM]	?	nt	nt	nt
COc1cc(CN2C(=O)NC(=O)C3(Cc4cc(C)ccc4N(C)C3)C2=O)cc(OC)c1 (stereo unspecified)	-5	-4%	-28%	-3	-1%	-23%
Cc1nn(Cc2ccccc2)c(C)c1C(=O)NCc1ccccc1	-22	16%	-10%	-30	nt	-8%
CCN(CC)c1ccc(N=Cc2c(O)[nH]c(=O)[nH]c2=O)cc1	-19	nt	79µM*	-26	?	-9%
Cc1cc(/C=C2/C(=O)NC(=O)N(c3ccc(Br)cc3)C2=O)c(C)n1C	-1	-1%	23%	14	nt	-6%
NC[C@@H]1O[C@H](O[C@H]2[C@H](O)[C@@H](O[C@H]3[C@H](O)[C@H](N)C[C@H](N)[C@H]3O[C@@H]3O[C@H](CO)[C@@H](O)[C@H](O)[C@@H]3N)O[C@H]2CO)[C@@H](N)[C@H](O)[C@@H]1O	nt	6%[21.7 µM]	5%	nt	nt	nt
C[C@]12CCC3C(CCC4=C/C(=N/OCC(=O)NC(CCC(=O)O)C(=O)O)CC[C@@]43C)C1CCC2O (stereo partly specified)	5	nt	-15%	-9	-4%	-10%
CCC1(C)CC(C(N)=S)CCO1 (stereo unspecified)	2	-5%	20µM*	15	-11%	2.1µM*
C(=C/c1ccccc1)/CN1CCN(CCOC(c2ccccc2)c2ccccc2)CC1	nt	-18%[21.7 µM]	-7%	nt	nt	nt
CCOc1cc(/C=C2\C(=O)NC(=O)N(C)C2=O)cc([N+](=O)[O-])c1O	2	4%	-27%	25	?	7.5µM*
S=C(S)N1CCCC1	1	?	20µM*!	-3	nt	?
CCOP(=O)(OCC)Oc1ccc2ccc(=O)oc2c1	nt	1%	-3%	nt	nt	nt
CC(C)(C)c1cc([N+](=O)[O-])cc(C(C)(C)C)c1O	-4	14%	-29%	-14	nt	27µM*
C=C/C(=C/C(=O)C[C@H](C)C[C@@H](C)CC[C@H](O)[C@H](C)C(=O)C[C@@H](O)[C@H](C)[C@@H](C)OC(=O)C[C@@H](O)C1=C(C)C(=O)OC1=O)CC	nt	2%[13.1 µM]	?	nt	nt	nt

Source: PubChem BioAssay (National Center for Advancing Translational Sciences (NCATS))
